Compound activity: PubChem BioAssay, National Center for Advancing Translational Sciences (NCATS)
Rows were chosen to be rich in hits. Some 12% of all compounds tested hit in one or more screens of this group.
G9a inh: blocks human histone lysine methyltransferase G9a; Q96KQ7; G9a H3K9 monomethylation, AlphaScreen, 2 h; Potency, µM (series often up to 102 µM), without a hit: at the highest dose activity, negative = inhibition, hits mostly inhibitors; hit rate 8.8% among 350,000; AID 504332; note: % is set by controls: 0 for no effect and ±100 for the full control effect; nearly all actives have a fitted effect of over 75% in size
Target sequence (Q96KQ7 913-1193 limits assumed): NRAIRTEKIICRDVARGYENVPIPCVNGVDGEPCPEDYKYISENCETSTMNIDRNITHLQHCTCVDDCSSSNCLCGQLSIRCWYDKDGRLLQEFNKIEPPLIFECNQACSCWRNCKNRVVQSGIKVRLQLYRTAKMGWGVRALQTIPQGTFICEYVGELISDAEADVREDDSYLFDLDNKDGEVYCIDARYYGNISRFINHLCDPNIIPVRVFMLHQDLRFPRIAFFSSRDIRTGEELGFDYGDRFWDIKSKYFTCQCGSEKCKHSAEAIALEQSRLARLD
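Using a bead-based AlphaScreen, monomethylated H3K9 product from 2 h room-temperature reactions (G9a 20 nM, peptide 500 nM, SAM 20 uM) was detected with 0.5 ug/mL rabbit anti-H3K9me1 antibody.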
JMJD2A Tudor: blocks the human JMJD2A Tudor domain; AlphaScreen JMJD2A-Tudor / H3K4me3 peptide binding; hit rate 4.4% among 390,000; Potency, µM (top dose mostly 114 µM), for inactives: at the top dose activity change, negative = inhibition, most hits filed as inhibitors; note: % is set by controls: 0 for no effect and ±100 for the full control effect; nearly all actives have a fitted effect of over 50% in size
HP1b binding inh: blocks HP1-beta chromodomain binding to methylated histone tails; AID 540317; AlphaScreen HP1-beta / biotin-H3K9me3 peptide binding; hit rate 0.56% among 390,000; Potency, µM (titrated, usually from 114 µM), for inactives: at the top dose activity change, negative = inhibition, hits mostly inhibitors; P83916; note: nearly all actives have a fitted effect of over 70% in size
Target sequence (P83916 whole entry, looked up): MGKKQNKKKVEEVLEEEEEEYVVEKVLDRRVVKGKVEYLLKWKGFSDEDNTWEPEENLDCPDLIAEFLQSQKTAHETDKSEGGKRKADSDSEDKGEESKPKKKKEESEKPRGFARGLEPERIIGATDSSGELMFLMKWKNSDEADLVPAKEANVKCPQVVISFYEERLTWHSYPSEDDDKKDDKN
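AlphaScreen: HP1-beta (50 nM) preformed 30 min with biotin-H3(1-18)K9me3 peptide (50 nM) in PBS pH 7.4, 0.01% Tween-20. Compound added for 30 min at RT, then streptavidin donor/nickel chelate acceptor beads (10 ug/mL) for 30 min.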
BAZ2B inh: inhibitors of human BAZ2B bromodomain; Q9UIF8; AlphaScreen BAZ2B-H3K14Ac peptide displacement; Potency, µM (titrated, usually from 114 µM), without a hit: at the top dose activity change, negative = inhibition, hits mostly inhibitors; hit rate 4.4% among 360,000; AID 504333; note: % is set by controls: 0 for no effect and ±100 for the full control effect; nearly all actives have a fitted effect of over 60% in size
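Protein-peptide AlphaScreen: BAZ2B 50 nM, b-H3K14Ac 50 nM, 1x PBS pH 7.4 + 0.01% Tween-20. Preincubation 30 min RT; cpd 30 min RT (top 110 uM); beads 20 min RT, light-protected.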
Sfp inh: Sfp phosphopantetheinyl transferase inhibition; Q9F4F7; Biochemical Sfp PPTase activity, qHTS; Potency, µM, for the others: largest response in the series, negative = inhibition, hits mostly inhibitors; hit rate 3.5% among 310,000;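 note: the enzyme is Sfp with the accession as filed and its product quenches rhodamine fluorescence; 0% = enzyme reaction without inhibitor and -100% = no enzyme wells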
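Buffer: 50 mM Hepes-Na pH 7.6, 10 mM MgCl2, 0.01% Nonidet P-40, 0.01% BSA. Enzyme 15 nM, pre-exposed to compound 15 min; substrates then added and fluorescence change tracked over 30 min.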
Numbers without * were called inactive; ? = inconclusive; . = no result given; [ ] = dose if it differs, or a comment. Calls come from the whole dose curve; as a rule, active = well fitted curve in the direction sought with a large enough effect; inconclusive = small, poorly fitted or top-dose-only effect, or another doubt; inactive = no such curve, though single readings can be large; an effect the other way counts as inactive or inconclusive. Potency is the fitted concentration of half-maximal effect.

SMILES	G9a inh	JMJD2A Tudor	HP1b binding inh	BAZ2B inh	Sfp inh
Cc1[nH]n(-c2ccccc2)c(=O)c1C(=O)c1ccc(Cl)cc1	.	50µM*	-10%	-13%	6%
Cc1ccc(NC(=O)CN2CCc3ccccc3C2)cc1S(=O)(=O)N1CCOCC1	-6%[59 µM]	-14%	11%	-33%	5%
CCOc1ccc(N(CC(=O)N2CCN(c3ccccc3OC)CC2)S(=O)(=O)c2ccc(C)cc2)cc1	.	-17%	7%	?	-6%
Cc1ccc(NC(=O)CSc2nc(=O)cc(N)n2-c2ccccc2)cc1	2%[59 µM]	2%	36%	-3%	11%
Fc1ccccc1-c1csc(=Nc2cccnc2)n1CC1CCCO1 (configuration not stated)	-46%[59 µM]	?	-16%	?	-85%
COc1ccccc1C/C(N)=N/OC(=O)c1cccc([N+](=O)[O-])c1	?	9%[11.4 µM]	?	-34%	-1%
COc1ccc(OC)c(NC(=O)c2c(NCc3sccc3C)sc3c2CCCCC3)c1	?	?	0%	?	.
Cc1csc(Nc2ccccc2C(F)(F)F)n1	24%[0.0925 µM]	1%	6%	?	-1%
COc1cc(/C=C/C(=O)OCC(=O)Nc2oc(C)c3c(C)n[nH]c(=O)c23)ccc1OC(F)F	14µM*	-7%	58%	0%	.
CCCCc1nc(NCC2CCCO2)c(C#N)c2c1COC(C)(C)C2 (configuration not stated)	-31%[59 µM]	22%	61%	6%	1%
COc1cc(/C=N/OCC(=O)NC23CC4CC(CC(C4)C2)C3)ccc1OCc1ccccc1	-9%	-20%	23%	8%	?
COc1ccc(C=C2SC(=S)NC2=O)cc1	.	-18%	7%	.	.
C/C(=N/NC(=O)CNC(=O)c1ccccn1)c1ccccc1	?	-7%	39%	-27%	?
O=C(O)C1CCCCC1C(=O)NCCCc1ccccc1 (configuration not stated)	-4%[59 µM]	-7%	36%	9%	8%
COc1cccc(/C=N/n2c(C3CCCCC3)n[nH]c2=S)c1O	2.5µM*	25µM*	16%	-32%	79µM*
CCOc1ccccc1NS(=O)(=O)c1csc(C(N)=O)c1	16%	9%	16%	5%	-2%
Cc1ccc(CN2CCN(/N=C/c3ccc(C)s3)CC2)cc1	-18%[59 µM]	?	?	40µM*	-12%
O=C(Nc1cc([N+](=O)[O-])ccc1F)c1ccc2c(c1)OCCO2	-33%	7%	31%	9%	-1%
COc1cccc(CNC(=O)CCS(=O)(=O)c2cc3c(cc2C)NC(=O)CO3)c1	7%	-10%	-37%	-3%	7%
COc1ccccc1Cn1c(-c2ccco2)nc2nc3ccccc3nc21	.	0%	21%	.	.
COC(=O)c1c(NC(=O)C2CC=CCC2C(=O)O)sc(C(N)=O)c1C (configuration not stated)	18µM*	-24%	10%	-5%	-23%
O=C1c2cccc3c([N+](=O)[O-])c(O)cc(c23)C(=O)N1Nc1ccccc1	20µM*	?	?	?	-16%
COc1ccc(OC)c(CCNC(=O)c2csc3c2CCCCC3)c1	4%[59 µM]	-20%	12%	-3%	.
COc1cc(OC)cc(C(=O)Nc2ccc(NC(=O)c3ccco3)c(C)c2)c1	50µM*	-18%	0%	-26%	11%
COc1cc(CNCc2ccccn2)ccc1OCC(=O)NC1CCCCC1	?	?	28%	56µM*	?
SMILES	G9a inh	JMJD2A Tudor	HP1b binding inh	BAZ2B inh	Sfp inh
Cc1ccc(N=CC2=C(O)CC(c3ccco3)CC2=O)cc1 (configuration not stated)	.	-6%	25%	-2%	-16%
CC1CCCCN1CCCNC(=O)Cn1c(=O)c2cccn2c2ccccc21 (configuration not stated)	43%	-6%	44%	1%	13%
CCOC(=O)c1ccc(Nc2nc3nonc3nc2Nc2cccc(C)c2C)cc1	-50%[59 µM]	?	-1%	22µM*	.
COc1ccccc1Nc1nn2c(=O)c3ccc(C(=O)NCc4ccc(F)cc4)cc3nc2s1	-23%[59 µM]	-20%	0%	?	.
Cc1ccc(NC(=S)Nn2cnnc2)cc1	2.8µM*	?	-17%	?	8.9µM*
O=C1CCC(=O)N1OCCCOc1ccccc1	13%	19%	37%	-25%	6%
CCCS(=O)(=O)N1CCCC(C(=O)Oc2ccccc2Cl)C1 (configuration not stated)	47%	-1%	36%	3%	12%
O=C(Nc1ccccc1)c1ccc(N2CCN(c3ccccc3)CC2)c(S(=O)(=O)N2CCOCC2)c1	16%	16%	19%	79µM*	2%
COC(=O)C1CSC2c3ccccc3C(=O)N12 (configuration not stated)	.	-7%	19%	.	.
COC(=O)c1cccc(Cn2c(Cl)c(/C=N/Nc3ccccc3C)sc2=O)c1	10µM*	?	-13%	35µM*	56µM*
Cc1ccc(S(=O)(=O)N(C)C[C@@H]2Oc3ccc(NS(=O)(=O)c4ccccc4)cc3CC(=O)N([C@@H](C)CO)C[C@H]2C)cc1	.	-33%	8%	.	.
COc1ccc(OC)c(C(c2nnnn2C2CCCC2)N2CCN(c3ccccc3F)CC2)c1 (configuration not stated)	-5%[59 µM]	-34%	-2%	50µM*	8%
Cn1cc(Cl)c(C(=O)OCC(=O)c2ccccc2)n1	30%	-11%	5%	8%	7%
Cc1nc2cnc(Oc3cccc(Cl)c3)nc2n(C[C@H]2CCCO2)c1=O	-22%[12.7 µM]	.	.	.	24%
COc1ccc(Br)cc1C(=O)Nc1ccc(N2CCN(S(C)(=O)=O)CC2)cc1	5%[12.7 µM]	2%	9%	3%	5%
CN(C)S(=O)(=O)c1cccc(NC(=O)c2cccc(S(=O)(=O)N3CCCCCC3)c2)c1	-48%	-21%	18%	1%	.
CN(C)C=Nc1nc2ccccc2nc1N1CCCC1	45µM*	12%	88%	0%	-28%
O=C(O)Cn1cnc2scc(-c3cccs3)c2c1=O	?	-17%	14%	?	56µM*
COc1ccc(CNCc2cccc3ccccc23)cc1	.	18µM*	?	?	-23%
CC(=O)c1sc(NC(=O)c2ccc(Cn3cc(Br)cn3)o2)nc1C	45µM*	-14%	16%	-8%	12%
CSc1ccccc1C(=O)C1CCCN(C(=O)c2cncs2)C1 (configuration not stated)	-19%	20µM*	17%	-17%	11%
CC(=C\C(=O)O)/C(=C/c1ccc(C)o1)C(=O)O	32µM*	?	-34%	?	4.5µM*
CCCCNC(=O)c1cc2cccc([N+](=O)[O-])c2[nH]1	50µM*	-27%	17%	?	-20%
